Assay results published in PMC5540273 (PLoS ONE, 2017).
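Also: KINOMEscan kinase panel screen.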

What follows are compounds tested on T1, PKAC-beta. Conditions: concentration: 1 μM, replicates: in singlicate; n = 1.
T1 construct: gene PRKACB
With `COc1ccc(COc2cc(-n3cnc4ccccc43)sc2C(N)=O)cc1` [GSK1024304] the “%Inh” value was 0%. `Cc1nnc(-c2ccc3ncc(-c4ccc(S(C)=O)cc4)n3c2)o1` (centres unmarked) was tested, and the “%Inh” value was 8%. For `COc1ccc(S(=O)(=O)NC2CCN(c3cc(C)nc(Nc4cccc(C#N)c4)n3)CC2)cc1.O=C(O)C(F)(F)F` [GSK1653539], the “%Inh” value was 0%. `COc1ccc(Nc2nccc(N3CCC(NC(=O)Nc4cccc(C(C)=O)c4)C3)n2)cc1` (centres unmarked) [GSK1379731] was tested, and the “%Inh” value was 0%. `Cc1cccc(-c2nc(Nc3ccc4ncsc4c3)c3ccccc3n2)n1` [GW867588] was tested, and the “%Inh” value was 21%. `C[C@@H](Oc1cc(-n2cnc3ccc(NC(=O)NC(C)(C)C)cc32)sc1C(N)=O)c1ccccc1Cl` [GSK346294] was tested, and the “%Inh” value was 0%. In the case of `c1ccc(-c2cc(-c3c[nH]nc3-c3ccccn3)ccn2)cc1` [GW576604], the “%Inh” value is reported as 0%. With `CCc1nc(-c2cccc(C)c2)c(-c2ccnc(NCc3ccccc3)c2)s1` the “%Inh” value was 0%. In the case of `COCCNC(=O)c1ccc(-c2cc(C(=O)NC3CC3)cc(F)c2C)cc1` [GW868318], the “%Inh” value is reported as 37%. `N#Cc1ccc(-c2cc(-c3c[nH]nc3-c3ccccn3)ccn2)cc1` [GW693028] was tested, and the “%Inh” value was 0%. With `O=C(Nc1n[nH]c2cc(-c3cccc(F)c3)ccc12)C1CC1` [SB-735464] the “%Inh” value was 6%. For `Cl.Oc1cccc(Nc2ccnc3cc(-c4ccncc4)ccc23)c1` [GW494601], the “%Inh” value was 0%. For `Cn1cc(-c2ccc3c(c2)CCN3C(=O)Cc2ccccc2Cl)c2c(N)ncnc21` [GSK2608885], the “%Inh” value was 34%. With `CN1c2ccc(CNc3ccc(F)cc3)cc2-c2c(cnn2C)S1(=O)=O` the “%Inh” value was 0%. `O=c1cc(N2CCOCC2)nc2n(Cc3cccc(C(F)(F)F)c3)ccn12` [GSK2297543] was tested, and the “%Inh” value was 8%. For `Fc1ccc(-c2nn3c(OCC(F)(F)F)cccc3c2-c2ccncc2)cc1` [GW514784], the “%Inh” value was 32%. `COc1cc2c(cc1OC[C@@H](O)CO)ncc1c3ccc(C#N)cc3[nH]c21` was tested, and the “%Inh” value was 0%. In the case of `Nc1nc(-c2ccc3c(N)n[nH]c3c2)cc(N2CCCC2)n1` [GSK2227430], the “%Inh” value is reported as 0%. In the case of `Cc1cccc(-c2nc(-c3ccc(S(C)(=O)=O)cc3)sc2-c2ccncc2)c1`, the “%Inh” value is reported as 0%. For `NCC(NC(=O)c1cc(-c2cn[nH]c2)c(-c2ccnc3[nH]ccc23)s1)c1ccccc1.O=C(O)C(F)(F)F.O=C(O)C(F)(F)F` (centres unmarked) [GSK1325775], the “%Inh” value was 98%. For `O=C(Nc1cccc(-c2nn3ncccc3c2-c2ccnc(Nc3cccc(C(F)(F)F)c3)n2)c1)c1c(F)cccc1F` [GSK299495], the “%Inh” value was 6%. `O=c1cc(N2CCOCC2)nc2n(Cc3cccc4ccccc34)ccn12` [GSK2333389] was tested, and the “%Inh” value was 8%. In the case of `CSc1ccc(-c2cc3ncnc(SCC(=O)O)c3s2)cc1`, the “%Inh” value is reported as 0%. With `O=C(NCCNc1ccnc(Nc2ccc(F)cc2)n1)c1cc2ccccc2s1` [GSK1379874] the “%Inh” value was 0%. For `COc1cc2c(cc1OCCN1CCN(C)CC1)ncc1c3ccc(C#N)cc3[nH]c21`, the “%Inh” value was 0%. `Cc1nnc(-c2ccc3occ(-c4ccc(C(C)O)cc4)c3c2)o1` (centres unmarked) was tested, and the “%Inh” value was 17%. In the case of `COc1ccc(Nc2ncc(C#N)c(Nc3ccccc3C(N)=O)n2)cc1N1CCN(C)CC1.Cl` [GSK1558669], the “%Inh” value is reported as 76%. For `O=C(NCCCN1CCOCC1)c1cccc(Nc2nccc(Nc3ccc(Oc4ccccc4)cc3)n2)c1` [GW663929], the “%Inh” value was 0%. For `CC(=O)Nc1ccc(COc2ccc(Nc3ccnc4cc(-c5ccccn5)ccc34)cc2)cc1.Cl` [GW440148], the “%Inh” value was 0%. In the case of `c1ccc(-c2n[nH]cc2-c2ccnc3ccccc23)nc1` [GW271431], the “%Inh” value is reported as 14%. For `COc1ccc(CNC(=O)NC2CCN(c3ccnc(Nc4ccc(OC)cc4)n3)C2)cc1` (centres unmarked) [GSK1379727], the “%Inh” value was 0%. `O=C(c1ccc(-c2cc(-c3c[nH]nc3-c3ccccn3)ccn2)cc1)N1CCOCC1` [GW812171] was tested, and the “%Inh” value was 3%. `COc1cc(Nc2nccc(N3CCC(NC(=O)c4cccc(NC(C)=O)c4)C3)n2)cc(OC)c1OC` (centres unmarked) [GSK1379754] was tested, and the “%Inh” value was 11%. `CC(C)(C)n1cnc2c(N)ncnc21` [SKF-97359] was tested, and the “%Inh” value was 20%. In the case of `Cc1c(Cn2c(C)nn3c(=O)cc(N4CCOC(C)C4)nc23)cccc1C(F)(F)F` (centres unmarked) [GSK2344444], the “%Inh” value is reported as 17%.
